Data published in PubChem BioAssay.
Values joined by “and” are separate entries in the source; they are usually repeats but may differ in a detail not shown here. Equal entries are not always repeated. Inconclusive results are not listed. Active and inactive are the calls of the source. Unless noted, cut-off not given; nearly all actives show AC50 up to about 26 µM.

Legend:
[1] = stimulators of nuclear beta-catenin in C2C12, primary screen, imaging, WNT3A-conditioned medium, mouse C2C12, NPC library (AID 1117326; in the data active means nuclear beta-catenin stimulation mostly above about 4.2%, no sharp cut-off; inactive means mostly below about 10%; further: reference of the scale not given here); conditions: stronger effect = higher value
[2] = stimulators of insulin release from INS-1E, primary screen, cell-based, 5 mM glucose, NPC library (AID 1117329;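 active means compound raises insulin release from rat beta cells at 5 mM glucose, no numeric limit stated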; further: reference of the scale not given here); conditions: rat INS-1E insulin secretion, at 10 µM, stronger effect = higher value
[3] = growth inhibition of GSK3B-pretreated HCT116 cells – cell-based, CellTiter-Glo, 0.2 to 20 µM (AID 1117336;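 active means compounds lowering colon cancer cell viability after pretreatment blocking the GSK3B kinase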); conditions: HCT116 viability after GSK3B inhibitor, at 20 µM, stronger effect = higher value
[4] = inhibition of endothelial tube formation, primary screen, imaging, VEGF stimulated, CD31 staining, tube area, NPC library (AID 1117340;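 active means compound that reduces growth-factor-driven endothelial tube area in a mixed cell culture, no cutoff stated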); conditions: VEGF-stimulated ADSC/ECFC co-culture, at 10 µM, stronger effect = higher value
[5] = glucagon-like peptide 1 release enhancers, primary assay, NCI-H716 cell line, NPC library (AID 1117341;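 active means compound raises GLP1 secretion from the human gut endocrine cells, with no numeric limit stated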; further: reference of the scale not given here); conditions: NCI-H716 cells, at 10 µM, stronger effect = higher value
[6] = HCT116 colon cancer cell growth inhibition, primary screen, CellTiter-Glo luminescence, NPC library (AID 1117342;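 active means compounds that lower survival of HCT116 colon cancer cells in the luminescence readout, no numeric limit stated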); conditions: at 20 µM (top of the series)
[7] = CellTiter-Glo luminescent readout of SW480 viability loss, NPC library primary (AID 1117343;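 active means compounds that lower viability of the colon cancer cells in the luminescence readout, with no numeric limit stated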); conditions: CellTiter-Glo luminescence; at 20 µM (top of the series) unless noted
[8] = decreased DLD-1 cellular survival, CellTiter-Glo luminescent readout, NPC compound collection, primary HTS (AID 1117346;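 active means compounds that lower survival of DLD-1 colon cancer cells in the luminescence readout, no cutoff given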); conditions: DLD-1 viability, CellTiter-Glo luminescence; at 20 µM (top of the series)
[9] = growth inhibition of DIPG glioma cells, dose response, cell-based, JHH-DIPG-1, MIPE4.0, CellTiter-Glo, qHTS (AID 1347062; cut-off not given, nearly all actives have AC50 up to about 27 µM); conditions: JHH-DIPG-1 viability, CellTiter-Glo ATP luminescence
[10] = SU-DIPG-VI glioma cell viability, MIPE4.0 library, CellTiter-Glo luminescence, qHTS (AID 1347066; cut-off not given, nearly all actives have AC50 up to about 30 µM;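 further: cells exposed to compound for 48 hours before readout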); conditions: CellTiter-Glo ATP luminescence
[11] = SU-DIPG-XXV glioma cell viability, MIPE5.0 library, qHTS (AID 1347068; cut-off not given, nearly all actives have IC50 up to about 30 µM;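 on IC50: cells exposed to compound for 48 hours before viability readout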)
[12] = survival rescue of mitochondrial mutant cells in low glucose, primary screen, MELAS cybrids, Rieske KO mouse fibroblasts, CellTiter-Glo (AID 1508586;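 active means mean z-score across replicates of 1.96 or higher in either the MELAS or the Rieske mutant cell line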;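 further: z relative to plate mean and SD of compound and empty wells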)
[13] = viability loss in pontine glioma line – cell-based, SU-DIPG-XXV, MIPE5.0, CellTiter-Glo, qHTS, dose response (AID 1347065); conditions: CellTiter-Glo ATP luminescence;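 further: cells exposed to compound for 48 hours before ATP readout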
[14] = JHH-DIPG-1 glioma cell viability, MIPE5.0 library, CellTiter-Glo luminescence, qHTS (AID 1347067); conditions: JHH-DIPG-1 glioma viability, CellTiter-Glo ATP luminescence;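 further: cells exposed to compound for 48 hours before readout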
[15] = growth inhibition of DIPG glioma cells, dose response, cell-based, SU-DIPG-IV, MIPE4.0, CellTiter-Glo, qHTS (AID 1347063; cut-off not given, nearly all actives have AC50 up to about 30 µM;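 further: compound exposure lasted 48 hours before the viability readout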); conditions: SU-DIPG-IV viability, CellTiter-Glo ATP luminescence
[16] = sensitizers of A549 cells to miR-34 induction, primary screen, imaging, A549 dox-inducible miR-34, nuclei and caspase counts (AID 1347080;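 active means compounds whose cell count with miR-34 switched on is under 0.7 times the count with it off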); conditions: A549 miR-34 inducible, Hoechst nuclei count, 48 h
[17] = viability rescue of complex I mutant cybrids, primary screen, cell-based, galactose medium, ATP luminescence (AID 1645843;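 active means z-score of at least 1.8 in each of two replicates, scored against plate mean and spread of sample wells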;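 further: positive z means more ATP and so rescue of galactose-driven cybrid death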); conditions: complex I mutant cybrid cells, 72 h, stronger effect = higher value
[18] = liver-stage malaria parasite growth inhibition, primary screen, cell-based, HepG2, luciferase luminescence, HepG2 viability (AID 624349; in the data active means parasite load remaining mostly below about 12%, no sharp cut-off; inactive means mostly above about 10%;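 further: 100% = mean of DMSO negative control wells on the same plate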); conditions: P. berghei liver stage in HepG2, luciferase luminescence, concentration not given here; parasite load remaining: stronger effect = lower value; viability: measured here: HepG2 viability without parasites
[19] = phospholipid biosynthesis inhibitors in animal cells, primary screen, cell-based, LOPAC library, screen 4 (AID 1347384; call rule not given here); conditions: phospholipid biosynthesis inhibition screen, at 10 µM
[20] = MELAS cybrid survival, CellTiter-Glo 48 h, stronger effect = higher value
[21] = Rieske KO mouse fibroblast survival, CellTiter-Glo 72 h
[22] = stronger effect = lower value, cell number ratio, induced over uninduced
[23] = measured here: relative caspase fold change +Dox/-Dox
[24] = measured here: total cells with miR-34 induction, stronger effect = lower value
[25] = measured here: total cells without miR-34 induction

CC(=O)OCC(=O)[C@@]12N=C(C)O[C@@H]1C[C@H]1[C@@H]3CCC4=CC(=O)C=C[C@]4(C)[C@H]3[C@@H](O)C[C@@]12C
inactive: nuclear beta-catenin stimulation ([1]; at 10 µM) 1.5% | insulin secretion stimulation [2] 2.95% | viability decrease [3] 0.4% | tube area decrease [4] 2.2% | GLP1 secretion stimulation [5] 1.7% | inhibition of viability [6] -21.6% | viability decrease (inhibition) [7] 14.8% | viability decrease (inhibition) [8] -6.8% | outcome [9] | outcome [10] | outcome [11] | z-score [12, 20] 0.598
3.9%: nuclear beta-catenin stimulation ([1]; stimulation, at 2 µM)
1.06: z-score [12, 21]

O=C(Nc1ccc(S(=O)(=O)N2CCOCC2)cc1)c1cc(Cl)ccc1NS(=O)(=O)c1ccc(Cl)s1
active: viability decrease [3] 118% | tube area decrease [4] 100% | GLP1 secretion stimulation [5] 39.8% | inhibition of viability [6] 124% | viability decrease (inhibition) [7] 158% | viability decrease (inhibition) [8] 101%
-0.5%: nuclear beta-catenin stimulation ([1]; stimulation, at 2 µM)
inactive: nuclear beta-catenin stimulation ([1]; at 10 µM) 0.9% | insulin secretion stimulation [2] 3.7% | outcome [13] | outcome [14] | outcome [11]

Cc1ccccc1C(=O)Nc1ccc(C(=O)N2CCCC(O)c3cc(Cl)ccc32)c(C)c1 (centres undefined)
8090 and 8960: cell count [16, 24]
9700 and 10500: cell count [16, 25]
1.4%: nuclear beta-catenin stimulation ([1]; stimulation, at 2 µM)
active: viability decrease [3] 52.2%
-0.17 and 0.558: z-score [12, 21]
inactive: nuclear beta-catenin stimulation ([1]; at 10 µM) 3.2% | insulin secretion stimulation [2] 0.15% | tube area decrease [4] 3.5% | GLP1 secretion stimulation [5] 2% | inhibition of viability [6] 38.9% | viability decrease (inhibition) [7] 15.2% | viability decrease (inhibition) [8] 21.9% | outcome [15] | outcome [13] | outcome [10] | outcome [14] | outcome [11] | fold change [16, 22] 0.834 and 0.856 | z-score [12, 20] 0.131 and -0.387 | z-score [17] 0.835
0.412 and 0.955: fold change [16, 23]

Cc1ccc(C(=O)c2cc(O)c(O)c([N+](=O)[O-])c2)cc1
97%: viability [18]
0.594 and 0.464: fold change [16, 23]
active: viability decrease [3] 43.7% | inhibition of viability [6] 55.5% | viability decrease (inhibition) [7] 84.4% | viability decrease (inhibition) [8] 67.5%
inactive: parasite load remaining [18] 26.1% | nuclear beta-catenin stimulation ([1]; at 10 µM) 5.2% | insulin secretion stimulation [2] -0.8% | tube area decrease [4] 39.4% | GLP1 secretion stimulation [5] -3.6% | outcome [9] | outcome [13] | outcome [14] | outcome [11] | fold change [16, 22] 0.985 and 0.843 | z-score [12, 20] -0.224 and 0.125 and 0.577 | z-score [17] -0.715
8860 and 9320: cell count [16, 24]
1.2%: nuclear beta-catenin stimulation ([1]; stimulation, at 2 µM)
8990 and 11100: cell count [16, 25]
-0.152 and -0.0292 and 1.07: z-score [12, 21]

CCCCc1oc2ccc(NS(C)(=O)=O)cc2c1C(=O)c1ccc(OCCCN(CCCC)CCCC)cc1
inactive: nuclear beta-catenin stimulation ([1]; at 10 µM) -3.1% | insulin secretion stimulation [2] 2.1% | GLP1 secretion stimulation [5] -5.9% | fold change [16, 22] 1.3 and 0.866 | z-score [17] -2.66
-1.62 and -0.663 (inactive): z-score [12, 20]
0.545 and 1.08: fold change [16, 23]
2%: nuclear beta-catenin stimulation ([1]; stimulation, at 2 µM)
1290 and 3970: cell count [16, 25]
1.98 and -1.01: z-score [12, 21]
active: viability decrease [3] 99.1% | tube area decrease [4] 109% | inhibition of viability [6] 99.3% | viability decrease (inhibition) [7] 102% | viability decrease (inhibition) [8] 101% | AC50 [15] 7.43 µM | AC50 [10] 13.2 µM | AC50 [14] 10.5 µM | IC50 [11] 10.5 µM
1680 and 3440: cell count [16, 24]

N[C@@H](Cc1c[nH]c2ccc(O)cc12)C(=O)O
9860: cell count [16, 25]
inactive: nuclear beta-catenin stimulation ([1]; at 10 µM) 1.6% | insulin secretion stimulation [2] 2.1% | viability decrease [3] -0.3% | tube area decrease [4] 1.7% | GLP1 secretion stimulation [5] 3.1% | inhibition of viability [6] 2.5% | viability decrease (inhibition) [7] -17.1% | viability decrease (inhibition) [8] -5.7% | outcome [15] | outcome [13] | outcome [10] | outcome [14] | outcome [11] | fold change [16, 22] 1.04 | outcome [19] | z-score [17] 0.37
10300: cell count [16, 24]
0.787: fold change [16, 23]
3.9%: nuclear beta-catenin stimulation ([1]; stimulation, at 2 µM)

O=c1cc(O)c(Cl)c[nH]1
inactive: nuclear beta-catenin stimulation ([1]; at 10 µM) -0.6% | insulin secretion stimulation [2] -1.9% | viability decrease [3] 28% | tube area decrease [4] -18.9% | GLP1 secretion stimulation [5] -0.1% | inhibition of viability [6] 27.8% | viability decrease (inhibition) [8] 12.9% | outcome [13] | outcome [10] | outcome [14] | outcome [11] | fold change [16, 22] 0.957 | z-score [12, 20] -0.106
8010: cell count [16, 24]
-0.13: z-score [12, 21]
1.21: fold change [16, 23]
-0.5%: nuclear beta-catenin stimulation ([1]; stimulation, at 2 µM)
active: viability decrease (inhibition) [7] 54.6%
8380: cell count [16, 25]

CCOC(=O)c1c(C)n(C)c2ccc(O)cc12
8760: cell count [16, 25]
0.616: z-score [12, 21]
0.841: fold change [16, 23]
2.1%: nuclear beta-catenin stimulation ([1]; stimulation, at 2 µM)
inactive: nuclear beta-catenin stimulation ([1]; at 10 µM) 0.7% | insulin secretion stimulation [2] 0.5% | viability decrease [3] -5.75% | tube area decrease [4] -15.4% | GLP1 secretion stimulation [5] 3.6% | inhibition of viability [6] 0% | viability decrease (inhibition) [7] 7% | viability decrease (inhibition) [8] -0.8% | outcome [9] | outcome [15] | outcome [10] | outcome [11] | fold change [16, 22] 0.886 | z-score [12, 20] -0.277
7760: cell count [16, 24]

CC(C(=O)O)c1ccc2c(c1)CC(=O)c1ccccc1S2 (centres undefined)
0.594: fold change [16, 23]
10800: cell count [16, 25]
9750: cell count [16, 24]
0.988: z-score [12, 21]
inactive: nuclear beta-catenin stimulation ([1]; at 10 µM) -0.5% | insulin secretion stimulation [2] 5.5% | viability decrease [3] -7.1% | tube area decrease [4] 2.5% | GLP1 secretion stimulation [5] -2% | inhibition of viability [6] -2.7% | viability decrease (inhibition) [7] 21.1% | viability decrease (inhibition) [8] 7.9% | outcome [13] | outcome [11] | fold change [16, 22] 0.901 | z-score [12, 20] -0.314
-1.2%: nuclear beta-catenin stimulation ([1]; stimulation, at 2 µM)
